# High-throughput results from PubChem BioAssay.
# Rows were chosen to be rich in hits. Some 2.8% of all compounds tested hit in one or more screens of this group.
# CF NFkB inh: inhibitors of cystic fibrosis induced NF-kB; KKLEB NF-kB-GFP reporter, PAF-induced, GFP fluorescence overnight; inhibition, % at 5 µM; 360,000 tested, 0.86% active;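 active = at least 50% inhibition at 5 µM, scaled per plate between neutral and stimulator controls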;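 also: PAF is a Pseudomonas aeruginosa culture filtrate used as stimulus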
# TRPM1 prom inh: reduces MITF-dependent TRPM1 promoter luciferase signal. SK-MEL-5 TRPM1 promoter luciferase, 24 h. inhibition, % at 12.5 µM. 330,000 tested, 0.83% active;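 active = mean inhibition across replicates of 60% or more, whatever share of single replicates reaches that level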
# Peg3 prom inh-1: reduces Peg3 promoter-driven luciferase expression in HeLa. HeLa PEG-Prom luciferase reporter, luminescence, overnight. inhibition, % at 20 µM. 360,000 tested, 1.7% active. AID 588405;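 active = inhibition of at least 50% at 20 µM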
# Shn3 3UTR inh: Schnurri-3 reporter inhibition in Clone20 osteoblasts. Clone20 osteoblast Shn3 3'UTR firefly luciferase, 24 h. inhibition, % at 12.5 µM. 360,000 tested, 0.52% active. AID 588674;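 active = mean inhibition of at least 75% with every replicate also reaching 75%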
# KKLEB tox: reduces viability of KKLEB cystic fibrosis airway cells; KKLEB CF airway cells viability, ATPlite luminescence, overnight; active compounds read low; cells stimulated with P. aeruginosa culture filtrate; activity change (cytotoxicity), % at 5 µM; 360,000 tested, 0.36% active; AID 602141;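 active = corrected activity change at or below -50% at 5 µM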
# HIF-2a block: inhibitors of HIF-2a; 786-0 RCC cells HIF-2a reporter, luciferase luminescence, overnight; inhibition, % at 18.8 µM; 360,000 tested, 0.72% active; AID 624352;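 active = inhibition of the luminescence signal of 40% or more relative to plate controls, in a single-dose primary screen at 18.75 µM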
# Peg3 prom inh-2: confirmation of Peg3 promoter inhibitors; shares compounds with Peg3 prom inh-1; HeLa PEG-Prom luciferase reporter, luminescence, overnight; inhibition, % at 20 µM; 1,300 tested, 84% active; AID 602417;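 active = at 20 µM dose, 40% or more inhibition averaged across four replicates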
# Hits are given with their value; n = inactive; x = no result shown.
SMILES,CF NFkB inh,TRPM1 prom inh,Peg3 prom inh-1,Shn3 3UTR inh,KKLEB tox,HIF-2a block,Peg3 prom inh-2
O=C(CNCCC1=CCCCC1)Nc1ccc(N2CCCCCC2)cc1,n,n,86,n,n,n,99
CC(=O)Nc1cccc(-c2ccnc3c2CC(C)(C(=O)Nc2cccc(OC(F)(F)F)c2)O3)c1 (stereo not drawn),n,x,63,n,n,n,61
Cc1ccc(C)c(-n2c(-c3csc(C)c3C)n[nH]c2=S)c1,n,n,n,n,n,n,x
COc1ccc(C[C@H]2CN3C(=NC[C@@H]3Cc3ccc(O)cc3)N2C[C@H](C)NC(=O)c2ccc(C)c(Br)c2)cc1,n,n,101,n,n,n,97
CCS(=O)(=O)c1nnnn1-c1ccccc1S(C)(=O)=O,n,n,58,n,n,n,n
O=C(O)c1cccc(NC(=O)C2CCCO2)c1 (stereo not drawn),n,n,n,n,n,n,x
O=C(O)COc1ccccc1/C=N/NC(=O)C(O)c1ccccc1 (stereo not drawn),n,n,n,n,n,n,x
O=C(OCc1ccccc1)c1c(-c2ccccc2)oc2c1C(OCCO)CCC2 (stereo not drawn),x,x,x,x,x,n,x
CCCCNC(=O)C(NC(=O)c1cccnc1)C(=O)c1ccccc1 (stereo not drawn),n,x,n,n,n,n,x
CN(C)CCNC(=O)c1ccc2nc([C@@H]3O[C@H](CO)[C@H](O)[C@H](O)[C@H]3O)[nH]c2c1,n,x,n,n,n,n,x
CC(C)(C)OC(=O)NCc1ccc(CNC(=O)c2nc[nH]c2C(=O)N2CCN(C(=O)OC(C)(C)C)CC2)cc1,n,n,51,n,n,n,n
Cc1ccc(Nc2nc(N)c3ccccc3n2)cc1C,n,n,n,n,-54,n,x
CC(C)(C)c1ccc(C(=O)NCC(=O)OCC(=O)N2CCCC2)cc1,n,n,n,n,n,n,x
Brc1ccc(N/N=C(/N=Nc2nn[nH]n2)c2ccccc2)cc1,n,67,70,n,n,n,64
COc1ccc(/C=C2/SC(=S)N(CCC(=O)N3CCN(C)CC3)C2=O)cc1,n,n,n,n,n,n,x
CCOC1=C2[C@H](c3ccccc3Cl)N(S(=O)(=O)c3ccc(C)cc3)C[C@H]2C(C#N)(C#N)C(C#N)(C#N)C1,n,x,n,n,n,61.4,x
COC(=O)c1ccccc1-c1ccc(/C=N/Nc2nc(N3CCCC3)nc(N3CCCC3)n2)o1,n,n,52,n,n,n,56
COc1cc(-c2cc3nc(NCCOc4ccccc4)ccn3n2)cc(OC)c1OC,n,x,53.2,n,n,n,x
CC(C(=O)NC1CCCC1)N(C(=O)Cn1nnc(-c2ccc(F)cc2)n1)c1ccccc1F (stereo not drawn),n,n,57,n,n,n,50
Brc1ccc(N=Nc2ccc3ccccc3n2)cc1,n,n,73,n,-98,62,68
CC(C)(C)OC(=O)NCc1ccc(NC(=O)c2nc[nH]c2C(=O)NCCN(CCNC(=O)c2[nH]cnc2C(=O)Nc2ccc(CNC(=O)OC(C)(C)C)cc2)CCNC(=O)c2[nH]cnc2C(=O)Nc2ccc(CNC(=O)OC(C)(C)C)cc2)cc1,n,n,n,n,n,n,x
c1ccc(Cc2noc(CN3CCN(CCOc4ccccc4)CC3)n2)cc1,n,n,n,n,n,n,x
COC(=O)[C@H](CC(C)C)NC(=O)NCCC1=CCCCC1,n,n,n,n,n,n,x
COc1ccc(CC(N)c2csc(NC(=O)Nc3ccccc3C(C)(C)C)n2)cc1 (stereo not drawn),n,x,87,n,n,n,76
O=C(NCC1CCCO1)C(c1ccc(F)cc1)N(C(=O)Cn1nnc(-c2ccc(F)cc2)n1)c1cccc(O)c1 (stereo not drawn),n,n,56,n,n,n,51
SMILES,CF NFkB inh,TRPM1 prom inh,Peg3 prom inh-1,Shn3 3UTR inh,KKLEB tox,HIF-2a block,Peg3 prom inh-2
Cc1ccc2c(c1)c1c(n2CC(O)CNC(CO)(CO)CO)CCCC1 (stereo not drawn),n,n,n,n,n,n,x
C=C(C)Cn1c(SCC(=O)N/N=C/c2c(O)ccc3ccccc23)nc2ccccc2c1=O,n,n,61,n,n,n,64
Cc1cc(OC(C)C(=O)NCc2ccccn2)c2c(C)c(C)c(=O)oc2c1 (stereo not drawn),n,n,n,n,n,n,x
COc1cccc(OC)c1OCCN1CCN(C(c2ccccc2)c2ccccc2)CC1,n,n,n,n,n,n,x
CC1(Cc2cc(Cl)ccc2C(F)(F)F)C(=O)Nc2ccc(OC(F)(F)F)cc21 (stereo not drawn),n,x,52,n,n,n,n
CC(=Cc1ccccc1)C(=O)c1ccccc1,n,x,n,n,n,n,x
CCOc1cc(C2c3c(oc4cc(C)c(Cl)cc4c3=O)C(=O)N2Cc2ccco2)ccc1O (stereo not drawn),n,n,67,n,n,n,n
Cc1cc(C)c2sc(N(CCCN(C)C)C(=O)c3ccc(S(=O)(=O)N4CCCc5ccccc54)cc3)nc2c1,n,83,102,n,n,n,99
C[n+]1ccc(C(=O)N/N=C/c2ccco2)cc1,n,n,n,n,n,n,x
c1cc2c3c(cccc3c1)NC1(CCC3(CC1)Nc1cccc4cccc(c14)N3)N2,n,n,76,n,n,n,75
CCOC(=O)C1(Cc2cccc(OC)c2)CCN(C/C=C/c2ccccc2)CC1,n,n,n,n,n,n,x
CCOC(=O)c1cn(CC(=O)Nc2cccc(Cl)c2)nn1,n,n,n,n,n,n,x
Oc1[nH]c2c(Cl)cc(Cl)cc2c1N=NC(=S)NCC1CCCO1 (stereo not drawn),n,n,97,n,n,n,n
COc1ccc(C(=O)c2coc(-c3ccccc3C(=O)O)c2C(=O)O)cc1,n,n,n,n,n,n,x
CCC(C)NCCOCCOc1ccc(Cl)c2ccccc12 (stereo not drawn),n,n,102,n,n,n,98
CCOC(=O)c1ccc(CNC(=O)c2cc(C(C)(C)C)oc2C)o1,n,n,n,n,n,n,x
CC(Sc1ccc(S(=O)(=O)N(C)C)cn1)C(=O)NC1CCCC1 (stereo not drawn),n,n,n,n,n,n,x
CCOCCCn1c(=S)[nH]c2cc(C(=O)NC3CCCC(C)C3C)ccc2c1=O (stereo not drawn),n,n,n,n,n,n,x
CCn1nc([N+](=O)[O-])c(C(C#N)c2nc3ccccc3n2C)c(Cl)c1=O (stereo not drawn),n,n,n,n,n,n,x
c1ccc(CNc2nc(NCC3CC3)nc3cc(-c4ccccc4)sc23)cc1,n,x,83,n,n,n,x
C/C(=N\NC(=O)c1c(C)nc2ccccn12)c1ccc(O)cc1O,n,n,52,n,n,n,60
